High-throughput results as filed in PubChem.
Pf Dd2 inh – qHTS Primary assay for Inhibitors of Plasmodium falciparum Dd2 growth in vitro; P. falciparum Dd2 growth, SYBR Green, 72 h; Potency, µM (doses to about 28.9 µM), for the others: top-dose activity, negative = inhibition, most hits filed as inhibitors; actives 4.3% (n = 120,000); AID 1347417, 2020; active means well fitted inhibition curve with a large enough effect;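 further: plate controls were DMSO vehicle for no effect and reference drug for full effect; nearly all actives have a fitted effect of over 65% in size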
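Infected erythrocytes (Dd2, 0.3% parasitemia, 2.5% hematocrit final) are added to compound in RPMI-1640/Albumax II medium, grown 72 h at 37C in low oxygen, then lysed with saponin/Triton-X containing SYBR Green and read by fluorescence.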
Active calls of the source: *; i = inactive; [ ] = dose if it differs, or a comment. This excerpt belongs to a sample that is enriched for hits. Potency means the concentration at half of the fitted maximal effect.

SMILES	Pf Dd2 inh
CC(=O)N1CCC(N2CC3(C2)C(=O)N(Cc2ccccc2Cl)C(=O)[C@@H]2C[C@@H](O)CN23)CC1	7.1µM*
COCCn1c(C)cc(C(=O)N2C[C@@H](CO)[C@H](c3ccccn3)C2)c1C	12%
CC(C)N1CCN(C(=O)c2cc3c(n2C)CCN(Cc2ccc(F)cc2)C3)CC1	i
Cc1cc(C)c(Cn2c3ccccc3c3cnn(CC(=O)NC4CCCCCC4)c(=O)c32)c(C)c1	9%
COc1ccc(CC(=O)N[C@H](C)c2c(-c3ccc(F)cc3)noc2C(=O)O)cc1	13%[44.1 µM]
CCc1ccc(NC(=O)[C@H](CSCc2ccccc2)N2Cc3ccccc3C2=O)cc1	i
CCC(=O)N1CCc2cc(Br)cc(S(=O)(=O)N3CCC(C(=O)N(CC)CC)CC3)c21	10µM*
Cn1cnc(S(=O)(=O)N2CCCC(Cc3noc(-c4ccccc4)n3)C2)c1 (configuration not stated)	i
O=c1[nH]c(N2CCOCC2)nc2c1CCN(Cc1ccc(F)c(Br)c1)CC2	-10%[5.79 µM]
O=C(Cc1ccc(Cl)cc1)NC1CCN(c2cc(-c3ccc(F)cc3)[nH]n2)CC1	i
COc1ccc(-c2nc3c(c(=O)[nH]2)CCN(C(=O)COc2ccc(F)c(F)c2)C3)cc1	1%
O=C1NCCCCCN(Cc2ccccn2)[C@H]2CCC[C@@H]12	i
CCN(C(=O)Cn1ccn2nc3c(c2c1=O)CCCC3)c1ccccc1	-11%
Cc1nc(CCNC(=O)Cc2ccsc2)no1	i
O=C(c1ccccc1)N1CCC(N2CCOC2=O)CC1	4%[44.1 µM]
CNC(=O)[C@@H]1CN(C(=O)c2cscn2)C[C@H]1c1nc(COC)no1	20%
O=C(N[C@H]1CO[C@H]2[C@@H]1OC[C@@H]2n1cc(CC2CCCCC2)nn1)C1CC1	-3%[44.1 µM]
Cc1cccc(NC(=O)N2C[C@@H](F)C[C@H]2C(=O)N2CCc3ccccc3C2)c1C	7.9µM*
N#Cc1ccc(S(=O)(=O)N2CCOCCNC(=O)[C@H]3CCCC[C@H]32)cc1	14%
COc1ccc(C)cc1NC(=O)c1oc2ccc(S(=O)(=O)N(C)C3CCCCC3)cc2c1C	29%
O=C(Nc1ccc2c(c1)OCCO2)C1CN(S(=O)(=O)C2CC2)CC12CCCCC2 (configuration not stated)	3.2µM*
O=C(Nc1ccc(Cl)cc1Cl)c1ccc2cncn2c1	i
CCNC(=O)NCC1Cn2cccc2CN1C (configuration not stated)	-16%
O=C(CC1(O)C(=O)N(CCc2ccccc2)c2ccc(Br)cc21)c1ccccc1O (configuration not stated)	10µM*
CCOc1nccn2c(-c3ccc(CNC(=O)c4ccnn4C)cc3)cnc12	-4%[44.1 µM]
SMILES	Pf Dd2 inh
O=C(NCCc1ccccc1)C1CCN(C(=O)[C@H]2CCC[C@H](O)C2)CC1	-10%
O=C(NCC1CC1)c1cn(C2CN(C(=O)NCC3CCCO3)C2)nn1 (configuration not stated)	48%
CC(C)c1ccc(CC(=O)N2CCCc3ncc(C(=O)Nc4cccc(C(F)(F)F)c4)cc32)cc1	i
CCN1Cc2ccccc2NC(=O)C12CCNC2 (configuration not stated)	-19%
CCOC(=O)C1(Cc2ccc(F)cc2F)CCCN(C(=O)c2c(C)nc3ncccn23)C1 (configuration not stated)	-12%
CCOc1ccc(N2CC(c3nc4ccccc4n3CCCOc3ccccc3)CC2=O)cc1 (configuration not stated)	13µM*
OC(c1ccccc1)c1nc(Nc2ccc3c(c2)OCO3)n[nH]1 (configuration not stated)	-16%[44.1 µM]
COC[C@@H]1CCCN1Cc1cn(Cc2ccccc2)nc1-c1cc2ccccc2o1	i
Cc1cc(C(=O)N[C@@H]2CN(c3ncccn3)C[C@H]2CO)n(C)n1	4%
CCc1nc2c(c(-c3ccc(Cl)cc3)n1)CCN(CCC(C)C)CC2	-19%
CS(=O)(=O)N1CCC(C2CCN(C3CCOCC3)C2)CC1 (configuration not stated)	-18%
COc1cccc(NC(=O)NC[C@H]2O[C@H](Cc3cc(CN4CCOCC4)on3)CC[C@@H]2O)c1	21%
COCc1c(C(=O)N2CCCn3ccnc3C2C(C)C)noc1C (configuration not stated)	3%
NC(=O)CCn1cc(CN(CCO)Cc2ccccc2F)c2ccccc21	2.2µM*
Cc1ccc(C)c(Cn2c3ccccc3c3cnn(CC(=O)N4CCCCC4)c(=O)c32)c1	32%
Cc1cccc(N2CCN(C(c3ccc(F)cc3)c3nnc(-c4ccccc4)o3)CC2)c1C (configuration not stated)	11µM*
CN(C(=O)CN1C(=O)NC2(CCOCC2)C1=O)C1CCCCC1	13%
